Rows were chosen to be rich in hits. Some 1.1% of all compounds tested hit in one or more screens of this group.
RXFP1 antagonist: RXFP1 (human) relaxin receptor antagonism; Q9HBX9; HEK293-RXFP1, relaxin-stimulated cAMP HTRF, 30 min; active compounds read low; activity change, negative = inhibition, % at 57.5 µM; hit rate 0.59% among 350,000; AID 1259400;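 active = activity change of -60% or lower, but not beyond a set lower limit; inconclusive = change between -60% and -40%, or beyond the set limit; inactive = change above -40%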; note: % is set by controls: 0 for no effect and ±100 for the full control effect
Target sequence (Q9HBX9 whole entry, looked up): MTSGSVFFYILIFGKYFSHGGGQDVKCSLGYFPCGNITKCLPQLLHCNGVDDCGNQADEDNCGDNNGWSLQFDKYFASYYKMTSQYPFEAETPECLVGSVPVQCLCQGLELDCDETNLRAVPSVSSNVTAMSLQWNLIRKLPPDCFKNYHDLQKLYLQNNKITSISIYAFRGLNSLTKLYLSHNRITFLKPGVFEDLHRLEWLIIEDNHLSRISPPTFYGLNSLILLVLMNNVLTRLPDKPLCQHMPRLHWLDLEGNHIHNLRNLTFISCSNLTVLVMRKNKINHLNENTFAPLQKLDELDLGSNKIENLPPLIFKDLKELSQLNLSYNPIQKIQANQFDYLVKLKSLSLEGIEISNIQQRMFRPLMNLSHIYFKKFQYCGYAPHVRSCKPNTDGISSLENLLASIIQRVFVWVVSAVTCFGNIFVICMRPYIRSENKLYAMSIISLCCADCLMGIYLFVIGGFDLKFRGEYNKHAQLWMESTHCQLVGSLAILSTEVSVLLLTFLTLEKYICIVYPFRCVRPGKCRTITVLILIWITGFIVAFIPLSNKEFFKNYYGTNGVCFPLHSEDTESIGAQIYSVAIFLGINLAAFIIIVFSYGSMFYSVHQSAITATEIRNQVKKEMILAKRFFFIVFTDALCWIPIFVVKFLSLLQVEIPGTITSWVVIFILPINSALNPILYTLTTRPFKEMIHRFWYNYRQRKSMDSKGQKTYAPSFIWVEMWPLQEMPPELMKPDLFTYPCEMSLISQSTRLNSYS
gsp agonist: agonists of gsp mutant (McCune-Albright syndrome); gsp mutant cells, cAMP HTRF, 30 min; Potency, µM (series often up to 76.9 µM), without a hit: at the highest dose activation (cAMP increase), most hits filed as activators; hit rate 0.13% among 340,000; AID 624287; active = well fitted activation curve with a large enough effect; inconclusive = small, poorly fitted or top-dose-only effect, or another doubt; inactive = no such curve, though single readings can be large or run the other way; cell line not stated here;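 note: phosphodiesterase inhibitor Ro 20-1724 added with compounds to block cAMP breakdown; potency is the fitted concentration of half-maximal effect; nearly all actives have a fitted effect of over 60% in size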
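Cells stably selected in G418 were plated at 2000/well, grown 16-24 hr, then given compounds in DMSO with the PDE inhibitor […] (300 uM solution added) for 30 min at 37C; cAMP was read by HTRF.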
gsp antagonist: antagonizes gsp, the McCune-Albright syndrome mutation | gsp-mutant cells, cAMP HTRF, 30 min | Potency, µM (top dose mostly 76.9 µM), without a hit: at the highest dose activity change, negative = inhibition, usual class: inhibitors | hit rate 0.4% among 340,000 | AID 624288; calls by dose curve; cell line not stated here;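 note: intracellular cAMP measured with PDE inhibitor Ro 20-1724 present during compound exposure; potency is the fitted concentration of half-maximal effect; % is set by controls: 0 for no effect and ±100 for the full control effect; nearly all actives have a fitted effect of over 65% in size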
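HTRF cAMP measurement after 30 min RT detection following 30 min, 37C compound treatment alongside […] (added as 300 uM solution) in G418-selected cells seeded at 2000/well and grown 16–24 h.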
Integrin act MD: integrin-mediated muscular dystrophy alleviation activation. alpha7betagal myoblasts, beta-gal FDG fluorescence, 48 h. Potency, µM (highest dose often 38.3 µM), for inactives: at the highest dose activation, actives largely listed as activators. AID 624291. hit rate 0.064% among 350,000;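 note: potency is the fitted concentration of half-maximal effect; 100% = response of the positive control SU9516; nearly all actives have a fitted effect of over 60% in size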
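alpha7betagal+/- myoblasts (passage 13, 250/well) treated 48 h at 37C with compounds at 1:260 dilution of DMSO stock. Lysed, then beta-galactosidase activity read as FDG fluorescence (ex 480/em 540) after 30 min, with pre-read for autofluorescence.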
RXFP1 agonist: agonists of human relaxin receptor RXFP1; Q9HBX9; HEK293T-RXFP1 cAMP TR-FRET, 30 min; response scale: percent of porcine relaxin response, buffer zero; Potency, µM (series often up to 57.5 µM), for the others: at the top dose activation, most hits filed as activators; hit rate 0.3% among 370,000; AID 2676; note: potency is the fitted concentration of half-maximal effect; % is set by controls: 0 for no effect and ±100 for the full control effect; nearly all actives have a fitted effect of over 60% in size
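HEK293T cells stably expressing RXFP1 were pretreated with the PDE4 inhibitor Ro 20174, exposed to compounds for 30 min at 37C, lysed, and cAMP was read by TR-FRET. Data normalized to buffer (basal) and 29 nM porcine relaxin (100%).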
S-ASM inh: blocks human secretory acid sphingomyelinase. hit rate 0.006% among 340,000. AID 504937. P17405. Potency, µM (series often up to 57.5 µM), for inactives: at the top dose activity change, negative = inhibition, hits mostly inhibitors. placental ASM, HMU-PC fluorogenic substrate, 60 min; note: potency is the fitted concentration of half-maximal effect
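qHTS format. ASM enzyme prepared from human placenta hydrolyses the fluorogenic substrate HMU-PC0 (9 uM final) over 60 min at 37 °C after a 10 min compound preincubation.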
An asterisk follows results filed as active; ? = inconclusive; nt = no result shown; [ ] = another dose, or the depositor's remark. Unless noted, calls come from the whole dose curve; as a rule, active = well fitted curve in the direction sought with a large enough effect; inconclusive = small, poorly fitted or top-dose-only effect, or another doubt; inactive = no such curve, though single readings can be large; an effect the other way counts as inactive or inconclusive.

SMILES | RXFP1 antagonist | gsp agonist | gsp antagonist | Integrin act MD | RXFP1 agonist | S-ASM inh
Cc1noc(NS(=O)(=O)c2ccc(N/C=C/C(=O)c3ccncc3)cc2)c1C | 11 | ? | 16% | 23% | ? | 0%
Cc1cc(C(=O)CSc2nc3ccccc3c(=O)[nH]2)c(C)n1CC1CCCO1 (centres undefined) | -32 | 6%[15.4 µM] | 35µM* | -47% | 0% | -5%
COc1ccc(C2=CC(=O)N(Nc3ccccc3)C2=O)cc1 | ? | 22%[15.4 µM] | 26% | -23% | 2% | -1%
O=S(=O)(NC(=NC1CCCCC1)c1ccccc1)c1ccccc1 | -9 | -47% | -13% | 0% | -1% | 1%
CCCC(=O)OCOC(=O)C1=C(C)NC(C)=C(C(=O)OC)C1c1cccc(Cl)c1Cl (centres undefined) | 4 | nt | nt | nt | nt | nt
O=C(NNC(=O)c1cc(-c2cccnc2)nc2ccccc12)Nc1ccc(Cl)cc1 | -73* | -10%[15.4 µM] | -6% | -22% | 0% | 0%
CCCCc1ccc(NC(=O)CSc2nc(=O)n(CCN(C)C)c3c2CCC3)cc1 | -85* | 16%[15.4 µM] | -8% | -1% | 0% | -3%
CCN1CCN(c2cc(N3CCc4ccccc4C3)c(F)cc2[N+](=O)[O-])CC1 | -115* | -3% | 17% | -18% | 1% | -14%
CCOc1ccc(OCC)c(NC(=O)Cn2ncc3c4ccccc4n(Cc4ccccc4)c3c2=O)c1 | -3 | nt | nt | nt | 0% | nt
CCN1CCCC1CNC(=O)c1ccc2c(c1)N(Cc1ccccc1F)C(=O)c1ccccc1S2(=O)=O (centres undefined) | -100* | ? | 1% | -34% | -1% | -1%
OC[C@H]1O[C@@H](n2cnc3c(=S)nc[nH]c32)[C@H](O)[C@@H]1O | 8 | nt | nt | nt | nt | nt
COc1ccc(NC(=O)c2cc([N+](=O)[O-])ccc2N2CCCC2)cc1S(N)(=O)=O | -3 | 22% | 0% | 6% | 1% | nt
CCOC(=O)c1ccc(NC(=O)c2ccc3c(c2)C(=O)N(CC2CCCO2)C3=O)cc1 (centres undefined) | -33 | -19% | 32µM* | -35% | 0% | -6%
Cc1ccc(-c2csc(NS(=O)(=O)c3cccc(F)c3)n2)o1 | -75* | 12%[15.4 µM] | -7% | 6% | nt | 2%
C=C(C)COc1ccc(-c2[nH]ncc2-c2ccc(OC)c(OC)c2)c(O)c1 | -78* | 0% | 1% | -48% | 2% | -6%
Fc1ccc(-c2csc3ncnc(N4CCN(c5ccccc5)CC4)c23)cc1 | -65* | 6% | -14% | 13% | -1% | -5%
Cc1c(Cc2ccccc2)sc(NC(=O)/C=C/c2cccc3ccccc23)c1C(N)=O | -30 | -3%[15.4 µM] | 21% | ? | 0% | -3%
Cc1cc(C)cc(C(=O)NC(=S)Nc2ccc(-c3cc4ccccc4oc3=O)cc2)c1 | -3 | 4% | 4% | 3% | 6% | 24%
O=C(N/N=C/c1ccc(F)cc1)c1ccc(Br)cc1 | -11 | 40µM* | 4% | 20% | 2% | -1%
CC(=O)c1ccc(N2CCN(C(=O)CCCc3nc4ccccc4s3)CC2)cc1 | 1 | -5% | 32µM* | -25% | -2% | -2%
O=C(CSc1cn(CC(=O)N2CCCCC2)c2ccccc12)NCc1ccc(F)cc1 | -10 | nt | nt | nt | 9% | nt
CCn1c(=S)[nH]c2nc3c(cc2c1=O)CCCC3 | 15 | 8.9µM* | 16% | -12% | ? | 2%
Cc1cccc(Nc2nc(-c3ccc(F)cc3)cs2)n1 | -78* | -42%[15.4 µM] | -3% | 5% | 0% | -10%
N/C(=N\OC(=O)COc1ccc(Br)cc1Cl)c1ccccn1 | 11 | 23% | -7% | 17% | 2% | -4%
Cc1oc2cc3oc(=O)c(CC(=O)N[C@H](C(=O)N[C@@H](C(=O)O)c4ccccc4)C(C)C)c(C)c3cc2c1C | nt | nt | 50µM* | 0% | 6% | 133%
SMILES | RXFP1 antagonist | gsp agonist | gsp antagonist | Integrin act MD | RXFP1 agonist | S-ASM inh
COc1ccc(-c2noc(CN(C(=O)Cc3ccc(C)cc3)C(C)C)n2)cc1 | nt | nt | nt | nt | 1% | nt
OCCN1CCN(CCCN2c3ccccc3Sc3ccc(Cl)cc32)CC1 | ? | nt | 10% | nt | -2% | 4%
CCOc1cc(-c2ccc(OC(=O)c3ccccc3)c(OC)c2)cc(=O)c2c(C)oc(C)c12 | -98* | nt | nt | nt | 3% | nt
CCCCNc1nc2c(S(=O)(=O)c3ccc(C)c(C)c3)nnn2c2ccsc12 | -24 | nt | nt | nt | 20% | nt
COCCCNC(=O)/C(C#N)=C/c1ccc(F)cc1 | -9 | 30%[15.4 µM] | 4% | -22% | 0% | 1%
Cc1cc(OCC(=O)NCC(c2cccs2)N2CCOCC2)ccc1C(C)C (centres undefined) | -4 | -8%[15.4 µM] | -7% | -25% | 0% | 1%
COc1cc(CNn2nnnc2N)cc(Br)c1OCc1c(Cl)cccc1Cl | -13 | -3% | 40µM* | -18% | 1% | -12%
COC(=O)CCCC(=O)OC | nt | nt | -4% | 16% | nt | 1%
Cc1cc(SCC(=O)NC2CC2)nc2ccccc12 | 13 | 22%[15.4 µM] | 15% | 0% | nt | -1%
COC(=O)c1ccc(NC(=O)CN2CCCN(Cc3ccc(Cl)cc3)S2(=O)=O)cc1 | -21 | nt | nt | nt | 5% | nt
Cc1nn(C)c(C)c1CN(C)S(=O)(=O)c1ccc2ccccc2c1 | -2 | 9% | 14µM* | -57% | 1% | -3%
Cc1ccc(NC(=O)Cn2c(=O)n(CCCCCC(=O)NCc3ccc(F)cc3)c(=O)c3sccc32)c(C)c1 | 6 | nt | nt | nt | 26% | nt
CN1CCN(S(=O)(=O)c2ccc(NC(=O)Nc3cccc(Cl)c3)cc2)CC1 | 8 | 1% | -9% | -14% | -2% | -2%
O=C(NCCc1ccccc1)c1nc2c(nnn2Cc2ccccc2Cl)c(=O)[nH]1 | -13 | 14% | 40µM* | -4%[7.66 µM] | 0% | -14%
O=[N+]([O-])c1ccc(-c2cnc(SCc3ccccc3Cl)[nH]2)cc1 | -8 | -4% | -10% | -8% | -1% | -20%
CC(=O)Nc1ccc(N(C(=O)c2cnccn2)C(C(=O)NC2CCCCC2)c2ccc(F)cc2)cc1 (centres undefined) | 4 | -14%[15.4 µM] | -2% | 11µM* | -1% | -3%
COC(=O)CN1C(=O)CSc2ccc(S(=O)(=O)Nc3ccc(C)c(Cl)c3)cc21 | 0 | nt | nt | nt | -1% | nt
CC(C)Cn1c(N)c(C(=O)COC(=O)[C@@H]2CCCN2C(=O)c2cccs2)c(=O)n(C)c1=O | 12 | 13µM* | -7% | 0% | 1% | 3%

Screening data: PubChem, National Center for Advancing Translational Sciences (NCATS)
